Assay outcomes as filed in PubChem BioAssay.
This is a sample that favours compounds with a hit; in the whole collection about 11% have one here.
Pf growth 96h: Primary qHTS for delayed death inhibitors of the malarial parasite plastid, 96 hour incubation | P. falciparum luciferase reporter growth, 96 h | Potency, µM (series often up to 28.7 µM), without a hit: at the highest dose activity change, negative = inhibition, most hits filed as inhibitors | 6.9% of 320,000 active; also: % is scaled to controls: 0 for no effect and ±100 for the full control effect
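Readout is luminescence from an integrated firefly luciferase in P. falciparum. Red cells, 2% hematocrit and 0.05% parasitemia final, were cultured with compound through two parasite generations (96 hours) at 37 C, 5% CO2.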
HCV inhibitor: qHTS Assay for Inhibitors of Hepatitis C Virus (HCV); Potency, µM (titrated, usually from 41.8 µM), for inactives: at the top dose activity change, negative = inhibition, actives largely listed as inhibitors; 3.4% of 340,000 active; Huh7.5.1 HCVcc-Cre infection, luciferase reporter, 44 h; AID 651820, 2012; also: % is scaled to controls: 0 for no effect and ±100 for the full control effect
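A cell-based infection assay in which seeded cells (1,000 per well) receive test compound after 4 h, are inoculated with HCVcc-Cre at approximately 0.5 moi, and are incubated 44 h before luminescence detection.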
VACV Venus inh: qHTS for Stage-Specific Inhibitors of Vaccinia Orthopoxvirus: Venus Reporter Primary qHTS; 0.46% of 330,000 active; Potency, µM (titrated, usually from 36.5 µM), without a hit: at the top dose activity change, negative = inhibition, actives largely listed as inhibitors; Vaccinia virus Venus reporter expression, fluorescence; calls by dose curve; tested in A549 cells; also: % is scaled to controls: 0 for no effect and ±100 for the full control effect; nearly all actives have a fitted effect of over 30% in size
VACV mCherry inh: qHTS for Stage-Specific Inhibitors of Vaccinia Orthopoxvirus: mCherry Reporter Primary qHTS; Vaccinia virus mCherry reporter infection, fluorescence; Potency, µM (series often up to 36.5 µM), without a hit: at the highest dose activity change, negative = inhibition, usual class: inhibitors; 0.63% of 310,000 active; AID 720579, 2013; calls by dose curve; tested in A549 cells; also: % is scaled to controls: 0 for no effect and ±100 for the full control effect; nearly all actives have a fitted effect of over 35% in size
NS1 function inh: qHTS Assay for Inhibitors of Influenza NS1 Protein Function | Potency, µM (doses to about 46.1 µM), for the others: at the highest dose activity, positive = more growth | 0.4% of 270,000 active | AID 2326, 2010; calls by dose curve; also: actives are rising curves; nearly all actives have a fitted effect of over 50% in size
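A cell-based growth assay was used: compounds that relieve NS1-induced slow growth of budding yeast raise OD600. Assay medium was yeast nitrogen base with ammonium sulphate and -URA supplement, pH 6.0, with 2% galactose.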
Pf growth 48h: Primary qHTS for delayed death inhibitors of the malarial parasite plastid, 48 hour incubation. P. falciparum luciferase growth in erythrocytes, 48 h. Potency, µM (series often up to 28.7 µM), for inactives: top-dose activity change, negative = inhibition, hits mostly inhibitors. 5.9% of 310,000 active; also: % is scaled to controls: 0 for no effect and ±100 for the full control effect
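Firefly luciferase activity from engineered P. falciparum reports growth; inhibitors lower the luminescent signal. Cultures contained 2% hematocrit erythrocytes at 0.1% final parasitemia.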
* hit, by the source's call; i = inactive; ? = inconclusive; / = no result given. Unless noted, calls follow the shape of the dose curve; as a rule, active = well fitted inhibition curve with a large enough effect; inconclusive = small, poorly fitted or top-dose-only effect, or another doubt; inactive = no such curve, though single readings can be large or run the other way. Potency is read from the fitted curve at half-maximal effect.

SMILES | Pf growth 96h | HCV inhibitor | VACV Venus inh | VACV mCherry inh | NS1 function inh | Pf growth 48h
COc1ccccc1OCc1ccc(C(=O)Nc2ccccc2)cc1 | 142% | ? | / | / | / | 95%
N#Cc1ccc(Oc2nc(C#N)cc(-c3ccccc3)n2)cc1 | ? | -12% | -21% | -10% | 7% | -14%
COc1ccccc1NC(=O)NCc1ccco1 | -4% | ? | -19% | -12% | / | 10%
CCc1ccccc1N(CC(=O)N1CCCCCC1)S(C)(=O)=O | -43% | 26% | -3% | i | 25% | -11%
COC(=O)c1ccccc1C(=O)N1CCc2c(cnc(C)c2CNC(=O)c2ccccc2F)C1 | / | / | -5% | -11% | / | /
COc1cccc(C2c3c(C)nn(-c4ccc([N+](=O)[O-])cc4)c3N=C3C(=O)Nc4ccccc4N32)c1 (stereo not drawn) | ? | ? | -3% | 3% | / | ?
O=C(c1cc2nc(-c3ccc(F)cc3)cc(C(F)(F)F)n2n1)N1CCCCC1c1cccnc1 (stereo not drawn) | -51% | 7.9µM* | ? | ? | / | 3.7µM*
COc1ccc(-c2nnc(CSc3nnc(-c4ccncc4)n3C3CCCCC3)o2)cc1OC | 9.3µM* | -8% | / | / | -9% | ?
COc1cccc(CC2(CO)CCCN(Cc3sc(N4CCCC4)nc3Cl)C2)c1 (stereo not drawn) | 15µM* | ? | -6% | -13% | 2% | ?
CC1CCN(Cc2c(C(=O)N/N=C/c3cccc(Cl)c3)nnn2-c2nonc2N)CC1 | -20% | -5% | / | / | 4% | 8%
CCNC(=O)C1(C)CCN1C(=O)Cc1ccc(C(C)C)cc1 (stereo not drawn) | / | / | 6% | 15% | / | /
O=C(c1ccc2nc(N3CCCCC3)sc2c1)N1CCN(Cc2ccc3c(c2)OCO3)CC1 | 22% | ? | -25% | -6% | -65% | 4.1µM*
CCOC(=O)c1c(NC(=O)COC(=O)CCOc2ccccc2C)sc(C(=O)NC)c1C | -13% | 1% | -18% | -18% | / | -4%
COc1ccc(N(CC(=O)N2c3ccccc3CC2C)S(=O)(=O)c2c(C)noc2C)cc1 (stereo not drawn) | -21% | -8% | / | / | 8% | 12µM*
Cn1c(=O)oc2cc(S(=O)(=O)N3CCOCC3)ccc21 | 52% | 5% | -11% | / | 5% | ?
Cc1ccc(S(=O)(=O)NCCN2CCOCC2)c(C)c1 | 38% | 19% | / | / | 6% | 13%
COc1ccc(NC(=O)Cn2nnc(C(=O)NCc3ccccc3)c2N)c(OC)c1 | 40% | -20% | / | / | / | 13%
O=C(CSc1nnc(Cc2ccccc2)o1)N1CCCC1 | -1% | 18% | -1% | 1% | -1% | 13%
COc1ccc(-c2cc(C#N)nc(N3CCNCC3)n2)cc1 | 2.6µM* | -20% | / | / | 4% | /
CCCC(=O)NC(c1ccccc1)c1ccc2cccnc2c1O (stereo not drawn) | ? | 2.8µM* | ? | ? | -114% | 2.3µM*
Cc1ccc(OCCCn2ccnc2)c(Br)c1 | -18% | -20% | / | / | -7% | ?
Cc1ccccc1NC(=O)c1ccc([N+](=O)[O-])o1 | 3.7µM* | ? | -20% | -27% | -1% | 10µM*
N#CCCn1cc(C(N)=O)c(-c2cccs2)n1 | -1% | 15% | / | / | 8% | 22%
CCN1CCN(c2ncnc3sc4c(c23)CCC(C)C4)CC1 (stereo not drawn) | -2% | ? | / | / | -2% | ?
CCCCNc1c(-c2ccc(SC3CCCCC3)cc2)nc2cnccn12 | / | 1% | -21% | -3% | / | /
SMILES | Pf growth 96h | HCV inhibitor | VACV Venus inh | VACV mCherry inh | NS1 function inh | Pf growth 48h
CN(c1cccc(NC(=O)Nc2cccc(Cl)c2)c1)S(C)(=O)=O | 2% | ? | ? | / | -3% | 57%
N#CCCn1nc(-c2ccc([N+](=O)[O-])cc2)cc1Nc1ccccc1NC(=O)C(F)(F)F | 10µM* | -22% | -27% | ? | -3% | 10µM*
CCN(CC)c1ccc(NC(=O)CN2C(=O)c3cccnc3Sc3ccccc32)c(C)c1 | / | / | -20% | -23% | / | /
Cc1onc(-c2c(Cl)cccc2Cl)c1/C(N)=N/OC(=O)C(C)(C)C | 8.3µM* | 8% | -3% | -13% | -4% | 12µM*
CCc1ccccc1NC(=O)CCc1nc(-c2ccc(C)cc2)no1 | ? | 16% | 21% | -6% | -4% | 1%
CCc1cc(=O)oc2cc(OCC(=O)N(CC)CC)c(Cl)cc12 | 10µM* | -9% | -8% | i | -1% | /
CCn1c(=O)c(C(=O)NNC(=O)c2ccccc2F)c(O)c2ccccc21 | -24% | ? | -12% | ? | -21% | 0%
COc1ccc(CNC(=O)CN2C(=O)COc3ccc(S(=O)(=O)N4CCC(C)CC4)cc32)cc1 | 13µM* | -3% | -11% | -11% | 10% | -14%
Cc1cc(C)n2nc(SCC(=O)c3c(N)n(CC(C)C)c(=O)n(C)c3=O)nc2n1 | ? | -1% | -1% | i | / | 4.7µM*
O=C(NCCCCCCNC(=O)c1cncc(O)c1)c1cncc(O)c1 | 2% | 9% | -20% | -14% | -3% | 81%
COc1ccc(N(C(C)C(=O)N/N=C/c2ccc(OC(C)C)cc2)S(C)(=O)=O)cc1 (stereo not drawn) | 2% | -18% | -12% | -14% | -13% | ?
O=C(NCCCCc1ccccc1)c1cccc(NC(=O)C2CCCC2)c1 | / | 8.9µM* | -24% | -8% | / | /
Cc1cc(NC(=O)CCC(=O)N(Cc2cccnc2)C(C(=O)NC(C)(C)C)c2ccccc2Cl)no1 (stereo not drawn) | ? | 7% | -11% | -7% | 7% | -12%
COc1ccc2c(c1)OC[C@H]1[C@H]2N2C(=O)CN(Cc3ccc(Cl)cc3)C(=O)[C@@]2(C)[C@H]1c1ccccc1 | ? | 11µM* | -26% | ? | / | 2.9µM*
Cc1ccc(SC(C)c2nc(-c3cccnc3)no2)cc1 (stereo not drawn) | -14% | -2% | -3% | -15% | -81% | ?
N#Cc1c2c(c(NCc3ccco3)n3c1nc1ccccc13)CCC2 | 0.74µM* | -20% | -4% | -13% | 4% | 1µM*
CCNC(=S)NC(=NCc1cccnc1)Nc1nc(C)cc(C)n1 | ? | -9% | / | / | -12% | ?
CC1(C(=O)NS(=O)(=O)c2cccc(Cl)c2)CCN1C(=O)c1cccc(F)c1 (stereo not drawn) | / | / | -5% | i | / | /
Cc1sc(NC(=O)CSc2nnnn2C2CCCCC2)c(C#N)c1C | 39% | -2% | -9% | -10% | -15% | 41%
